Compound activity: PubChem, National Center for Advancing Translational Sciences (NCATS)
YjeE inh – displaces an ADP probe from E. coli YjeE (TsaE). P0AF67. purified YjeE enzyme, qHTS inhibition assay. Potency, µM. hit rate 0.05% among 71,000. AID 605
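Purified YjeE (10 uM) with BODIPY Texas Red-labeled ADP probe (2 uM); compounds pin-transferred, 15 min at room temperature. Binding inhibition read as decreased fluorescence polarization; ADP titration as control.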
BRCT inh green – blocks human BRCA1 BRCT binding to phosphopeptide, green readout; BRCA1 BRCT-phosphopeptide binding, green fluorescence polarization; Potency, µM (highest dose often 76.9 µM), inactives show at the top dose activity change, negative = inhibition, most hits filed as inhibitors; hit rate 0.05% among 75,000; AID 875;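 also: potency is read from the fitted curve at half-maximal effect; plate controls were peptide without protein for full effect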
Target sequence (P38398 whole entry, looked up): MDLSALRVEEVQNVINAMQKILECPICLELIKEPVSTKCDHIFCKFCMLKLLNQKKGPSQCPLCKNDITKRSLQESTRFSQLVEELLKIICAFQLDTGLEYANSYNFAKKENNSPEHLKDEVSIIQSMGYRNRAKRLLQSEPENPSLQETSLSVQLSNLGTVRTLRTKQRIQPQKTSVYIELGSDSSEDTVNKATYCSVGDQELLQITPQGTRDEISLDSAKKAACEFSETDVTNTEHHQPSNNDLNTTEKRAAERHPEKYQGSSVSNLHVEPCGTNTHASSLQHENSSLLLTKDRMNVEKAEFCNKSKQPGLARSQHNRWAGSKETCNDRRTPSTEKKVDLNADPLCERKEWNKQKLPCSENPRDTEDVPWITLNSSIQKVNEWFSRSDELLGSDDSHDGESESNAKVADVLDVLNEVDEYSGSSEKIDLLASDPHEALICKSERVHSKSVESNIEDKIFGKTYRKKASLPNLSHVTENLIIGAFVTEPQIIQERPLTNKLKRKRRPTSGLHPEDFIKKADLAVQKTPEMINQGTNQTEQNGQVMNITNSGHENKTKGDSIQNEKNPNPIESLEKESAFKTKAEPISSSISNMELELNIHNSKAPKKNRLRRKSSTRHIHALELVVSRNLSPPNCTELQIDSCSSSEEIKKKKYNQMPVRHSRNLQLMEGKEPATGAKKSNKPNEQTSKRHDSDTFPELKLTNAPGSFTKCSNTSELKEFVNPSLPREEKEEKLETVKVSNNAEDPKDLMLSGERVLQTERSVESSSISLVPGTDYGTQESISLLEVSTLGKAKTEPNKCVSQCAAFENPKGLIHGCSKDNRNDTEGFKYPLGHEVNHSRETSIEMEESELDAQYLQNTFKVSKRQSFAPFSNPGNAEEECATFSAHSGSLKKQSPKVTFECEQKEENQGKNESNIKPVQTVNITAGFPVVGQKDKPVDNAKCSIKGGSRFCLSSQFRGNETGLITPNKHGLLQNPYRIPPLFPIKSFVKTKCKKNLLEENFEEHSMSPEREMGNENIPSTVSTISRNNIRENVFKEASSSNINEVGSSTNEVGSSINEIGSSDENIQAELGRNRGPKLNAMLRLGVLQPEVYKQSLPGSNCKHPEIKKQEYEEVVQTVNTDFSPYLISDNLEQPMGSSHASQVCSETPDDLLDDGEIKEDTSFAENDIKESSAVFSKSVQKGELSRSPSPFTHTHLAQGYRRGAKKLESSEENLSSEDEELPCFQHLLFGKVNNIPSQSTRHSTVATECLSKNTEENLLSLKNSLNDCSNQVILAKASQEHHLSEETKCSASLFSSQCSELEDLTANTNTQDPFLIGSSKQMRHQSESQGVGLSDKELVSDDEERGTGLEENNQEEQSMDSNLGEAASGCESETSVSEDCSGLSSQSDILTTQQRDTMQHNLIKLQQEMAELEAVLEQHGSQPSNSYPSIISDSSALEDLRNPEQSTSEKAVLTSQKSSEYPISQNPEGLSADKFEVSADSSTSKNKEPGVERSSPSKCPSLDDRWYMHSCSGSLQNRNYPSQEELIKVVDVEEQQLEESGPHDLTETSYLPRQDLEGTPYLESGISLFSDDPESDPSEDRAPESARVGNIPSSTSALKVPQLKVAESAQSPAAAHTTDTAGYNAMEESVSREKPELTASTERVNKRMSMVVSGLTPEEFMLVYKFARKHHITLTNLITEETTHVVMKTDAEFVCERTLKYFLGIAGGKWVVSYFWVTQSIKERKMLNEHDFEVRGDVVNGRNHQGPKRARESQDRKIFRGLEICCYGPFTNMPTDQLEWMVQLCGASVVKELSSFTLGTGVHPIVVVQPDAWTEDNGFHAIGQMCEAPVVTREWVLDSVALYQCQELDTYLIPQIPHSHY
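Compounds were incubated for 12 min at room temperature with a complex of 100 nM fluorescein-tagged pBACH1 decapeptide and 250 nM His-tagged BRCT protein. Buffer was phosphate pH 7.3 with EDTA, DTT and Tween 20. Disruption of binding lowers the polarization signal.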
DNA Pol III inh – blocks replication by bacterial DNA polymerase III holoenzyme. reconstituted DNA polymerase III holoenzyme replication, biochemical. Potency, µM (titrated, usually from 57.1 µM), without a hit: at the highest dose activity change, negative = inhibition. hit rate 0.25% among 71,000; also: potency is read from the fitted curve at half-maximal effect; % is scaled to controls: 0 for no effect and ±100 for the full control effect
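Reconstituted *E. coli* holoenzyme (0.35 nM Pol III, 1 nM beta, 154 nM SSB, 2 nM primase) was preincubated with compound for 15 min at RT. Synthesis on 1.4 nM ssM13Gori ran 35 min, then was stopped with PicoGreen/EDTA and read as dsDNA fluorescence.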
HEK293 cAMP cs – raises cAMP in parental HEK293 cells, TSHR agonist counter-screen. hit rate 2.5% among 73,000. Potency, µM (top dose mostly 57.1 µM), without a hit: top-dose activation, actives largely listed as activators. parental HEK293 CNG cAMP sensor, membrane potential fluorescence; also: potency is read from the fitted curve at half-maximal effect; % of control where 0% means no effect; nearly all actives have a fitted effect of over 55% in size
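Counterscreen for endogenous-receptor signalling: CNG-channel HEK 293 cells report cAMP rise by membrane depolarization. After 60 min dye equilibration with 100 uM RO 20-1724, compounds incubated 30 min before bottom-read fluorescence at 590 nm.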
BRCT inh red – BRCT-phosphoprotein interaction inhibition (red fluorophore) | BRCT-phosphopeptide binding, red fluorescence polarization | Potency, µM (doses to about 76.9 µM), inactives show at the highest dose activity change, negative = inhibition, actives largely listed as inhibitors | hit rate 0.03% among 75,000; also: % is scaled to controls: 0 for no effect and ±100 for the full control effect
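Rhodamine-labelled pBACH1 10-mer (100 nM) bound to BRCT domain (100 nM) at pH 7.3; compounds incubated 12 min room temperature, polarization read. Free peptide defines full inhibition; unlabelled decapeptide titrated as control.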
TSHR agonist – activates the human thyroid stimulating hormone receptor; P16473; HEK293-CNG-TSHR cells (CNG channel as cAMP sensor), membrane potential dye, cAMP; Potency, µM (doses to about 57.1 µM), inactives show top-dose activation, actives largely listed as activators; hit rate 0.48% among 73,000; active = well fitted activation curve with a large enough effect in the main read-out, with a control signal flat, not every such curve was filed as active; inconclusive = small, poorly fitted or top-dose-only effect, or a change in a side signal; inactive = no such curve, though single readings can be large or run the other way; % of control where 0% means no effect;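 also: the control signal comes from parental cells without the receptor; potency is read from the fitted curve at half-maximal effect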
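HEK 293 cells stably expressing TSHR and a cAMP-gated CNG channel; parental CNG-only cells as counterscreen. Cells preloaded 60 min with membrane potential dye plus 100 uM RO 20-1724, then compound 30 min; fluorescence read at 590 nm.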
Active calls of the source: *; i = inactive; ? = inconclusive; · = not tested or not shown; [ ] = another dose, or the depositor's remark. The list is not random: actives were taken first. Their share in the collection is about 3.2%. Unless noted, calls follow the shape of the dose curve; as a rule, active = well fitted curve in the direction sought with a large enough effect; inconclusive = small, poorly fitted or top-dose-only effect, or another doubt; inactive = no such curve, though single readings can be large; an effect the other way counts as inactive or inconclusive.

SMILES	YjeE inh	BRCT inh green	DNA Pol III inh	HEK293 cAMP cs	BRCT inh red	TSHR agonist
COc1ccc(-c2coc3ccc(O[C@@H]4O[C@@H](COC(C)=O)[C@@H](OC(C)=O)[C@@H](OC(C)=O)[C@H]4OC(C)=O)cc3c2=O)cc1	i	·	0.8%	3.3%	·	1.7%
O=C(CSc1nc2ccccc2c(=O)n1Cc1ccc(C(=O)NC2CC2)cc1)NCc1ccco1	i	-1.4%	1.5%	19.7%	-2.3%	22.7%
CC1C(=O)OC2C(O)C34C5CC(C(C)(C)C)C36C(OC(=O)C6O)OC4(C(=O)O5)C12O (configuration not stated)	i	0.5%	-0.7%	-1.8%	-2.8%	1.0%
[O-]/[N+](=N\O)c1ccccc1	i	0.9%	10.2%	?	-3.1%	?
CC1CCCC(C)N1C(=O)Cn1c(SCC(=O)NCc2ccc3c(c2)OCO3)nc2ccccc21 (configuration not stated)	i	1.1%	-3.5%	15.8µM*	-2.3%	?
COCCOC(=O)c1c(C)oc2ccc(OCc3cc(C(=O)OC)oc3C)cc12	i	-0.3%	0.7%	25.1µM*	1.0%	?
Fc1ccc(Br)cc1C1C=C(c2ccc(Br)s2)Nc2ncnn21 (configuration not stated)	i	30.9%	29.3%	?	0.5%	?
Nc1ccccc1N=Nc1c(S(=O)(=O)O)cc2cc(S(=O)(=O)O)cc(O)c2c1O	i	-0.8%[15.4 µM]	2.51µM*	11.2%[11.4 µM]	-0.6%[15.4 µM]	9.5%[11.4 µM]
COC(=O)[C@@]1(Cc2ccc(OC)cc2)[C@H]2c3cc(C(=O)N4CCCC4)n(Cc4ccc(OC)c(OC)c4)c3C[C@H]2CN1C(=O)c1ccccc1	i	-0.3%	-3.4%	5.01µM*	-0.4%	?
CC(=O)[C@@]1(O)Cc2c(O)c3c(c(O)c2[C@H](O[C@H]2C[C@H](N)[C@H](O)[C@H](C)O2)C1)C(=O)c1ccccc1C3=O	50.1µM*	-24.9%	3.98µM*	?	12.6µM*	?
C=CCn1c(SCC(=O)NCc2ccc3c(c2)OCO3)nnc1C1COc2ccccc2O1 (configuration not stated)	i	-0.5%	3.6%	27.6%	1.2%	11.8%
COc1cc(-c2nnc(COC(=O)CSc3cc(C)c4ccccc4n3)o2)cc(OC)c1OC	i	0.6%	-3.3%	7.3%	0.7%	6.4%
Nn1c(SCC(=O)NC2CCCc3ccccc32)nnc1-c1cccs1 (configuration not stated)	i	-0.5%	-6.0%	0.199µM*	-1.1%	?
Cc1ccc2c(c1C)NC(C(=O)O)C1CC=CC21 (configuration not stated)	i	-18.9%	25.1µM*	-2.1%	-24.9%	-2.2%
COc1ccc(-c2c3c(=O)n(C)c(=O)n(C)c3cn2-c2cc(OC)ccc2OC)cc1	i	-3.3%	9.1%	13.6%	-1.2%	25.1µM*
COC(=O)c1ccc(CSc2nc(-c3ccccc3)cs2)o1	i	0.4%	-1.5%	39.8µM*	0.1%	?
O=C(Nc1ccccc1N1CCN(c2ccc(F)cc2)CC1)c1ccccc1	i	-3.3%	2.3%	6.31µM*	-1.7%	?
O=C(Cc1ccccc1)Nc1nc(-c2cccs2)cs1	i	2.3%	2.9%	29.6%	-0.6%	15.9%
Cc1cc2c(nc1C)CCCN2CC(O)CN1CCCc2nc(C)c(C)cc21	·	-0.6%[15.4 µM]	·	4.0%[11.4 µM]	1.3%[15.4 µM]	14.7%[11.4 µM]
O=[N+]([O-])c1cccc2cn[nH]c12	i	-5.2%	-2.5%	-10.4%	-3.2%	5.1%
COc1ccccc1NC(=O)CSc1nnc(Cc2cccn2C)n1CCc1ccccc1	i	6.0%	-4.3%	20µM*	-0.4%	?
O=C(O)C1Nc2c(C(=O)N3CCOCC3)cccc2C2C=CCC12 (configuration not stated)	i	-1.4%	-24.4%	1.5%	-6.8%	-9.3%
Cc1ccc(CN(C)C(=O)c2ccccc2Oc2ccccc2)o1	i	-0.6%	-0.2%	31.6µM*	-1.1%	?
O=C(c1cn(-c2ccccc2)nc1-c1ccc(Cl)s1)N1CCOCC1	i	-4.0%	-0.6%	-4.4%	0.2%	25.1µM*
COc1ccc(N(CC(=O)Nc2cc(C)on2)S(=O)(=O)c2cc(C)ccc2C)cc1	i	-3.2%	11.1%	26.9%	0.0%	25.1µM*
SMILES	YjeE inh	BRCT inh green	DNA Pol III inh	HEK293 cAMP cs	BRCT inh red	TSHR agonist
Cc1cccc(OCCCC(=O)Nc2ccc(N3CCOCC3)cc2)c1	i	0.0%	4.9%[11.4 µM]	12.8%[11.4 µM]	1.1%	3.16µM*
COc1cccc(-c2ccc3ncnc(N(C)Cc4ccco4)c3c2)c1	i	-3.1%	-7.0%	15.8µM*	0.1%	?
c1ccc(-c2csc(-c3nc4ccccc4[nH]3)n2)cc1	·	?	·	·	-1.5%	·
CC(C)(C)N1C(=O)[C@H]2[C@H]3[C@H](O)[C@H](O)C/C(=N/NC(=O)OCc4ccccc4)[C@H]3CC[C@@H]2C1=O	·	0.2%[15.4 µM]	·	-2.9%[11.4 µM]	0.1%[15.4 µM]	-4.6%[11.4 µM]
CCc1nc(N2CCCCC2)c2oc3ccccc3c2n1	i	1.0%	0.6%	25.1µM*	-0.6%	?
O=C1c2ccccc2C(=O)c2c1ccc(N1C(=O)c3ccccc3C1=O)c2-c1c(N2C(=O)c3ccccc3C2=O)ccc2c1C(=O)c1ccccc1C2=O	i	·	0.3%[11.4 µM]	-10.2%[11.4 µM]	·	1.4%[11.4 µM]
CC(C)c1nc(-c2c(N)n(C)c(=O)n(C)c2=O)sc1C(=O)C(C)(C)C	i	-1.7%	-0.8%	15.8µM*	1.3%	?
O=C1OC2(c3cc(Br)c(O)c(Br)c3Oc3c2cc(Br)c(O)c3Br)c2c(Cl)c(Cl)c(Cl)c(Cl)c21	39.8µM*	?	78.0%	15.8µM*	2.51µM*	?
COC(=O)[C@@]1(C)C=C[C@@H](Cc2ccccc2)N1C(=O)c1ccccc1	i	-1.5%	-0.1%	20µM*	1.1%	?
CCc1nc(N2CCCCC2C)c2oc3ccccc3c2n1 (configuration not stated)	i	-1.6%	1.7%	20µM*	1.4%	?
CO[C@H]1[C@@H](OC(N)=O)[C@H](O)[C@@H](Oc2ccc3c(O)c(NC(=O)c4ccc(O)c(CC=C(C)C)c4)c(=O)oc3c2C)OC1(C)C	i	-2.0%[34.4 µM]	-4.8%[25.6 µM]	-3.6%[25.6 µM]	0.5%[34.4 µM]	-1.9%[25.6 µM]
Cc1ccc(-c2nn(C)c(=O)c3ccccc23)cc1S(=O)(=O)NCCN1CCOCC1	i	21.6%	3.0%	18.1%	-2.0%	7.0%
COc1cc(-c2nnc(CSc3nc4ccccc4s3)o2)cc(OC)c1OC	i	3.5%	1.5%	31.6µM*	-0.1%	?
CCCCn1c(NC(=O)c2ccccc2)nc2ccccc21	i	-0.6%	-1.9%	31.6µM*	0.9%	?
O=C(c1cn(-c2ccccc2)nc1-c1ccccc1)N1CCOCC1	i	0.2%	-5.8%	-6.3%	-0.5%	7.6%
COC(=O)[C@](C)(N)Cc1ccc(O)cc1	i	-2.5%	0.2%	?	-2.4%	?
CCOC(=O)C1=C(C)Nc2ncnn2C1c1ccc2c(c1)OCO2 (configuration not stated)	i	0.2%	-2.0%	23.9%	-1.6%	3.16µM*
